The structures appear in SMILES notation. Hit rate of the full screen: of about 290,000 compounds, about 11,000 (3.8%) were called active.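 Rule for the calls: active = mean replicate inhibition above about 79%, with every replicate also reaching it (limit read from the data); inconclusive = only one of the two criteria met; inactive = mean below limit and not every replicate reaching it.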 The entries come from a sample that favours actives as a whole.

FAD-linked sulfhydryl oxidase ALR (Homo sapiens), sequence (P55789 whole entry, looked up): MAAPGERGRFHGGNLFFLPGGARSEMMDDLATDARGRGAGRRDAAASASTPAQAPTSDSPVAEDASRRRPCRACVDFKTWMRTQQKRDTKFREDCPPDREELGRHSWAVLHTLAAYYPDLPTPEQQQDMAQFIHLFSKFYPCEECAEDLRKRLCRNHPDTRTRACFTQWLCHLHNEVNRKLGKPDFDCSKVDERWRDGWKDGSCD

This assay concerns the target FAD-linked sulfhydryl oxidase ALR (Homo sapiens) (UniProt P55789). As to the kind of experiment: inhibitors of human ALR sulfhydryl oxidase, primary screen, biochemical, H2O2 detection, HRP-luminol luminescence, single point (AID 485317). The note with it: purified ALR, DTT oxidation, hits give high values, concentration not given here.
In the case of `Cc1cc(Nc2ccc(Cl)cc2)nc(N2CCOCC2)n1`, the inhibition was -2.6% (inactive). The value for `CC(=O)Nc1ccc(C(=O)CSc2nc3ccc(C)cc3[nH]2)cc1` was 97.9% (active). With `COc1ccc(-c2nnc(SCc3cccnc3)o2)cc1` the figure was -15% (inactive); with `CC(C)C1N=C2c3ccccc3N=C(SCC(=O)c3ccc(O)c(O)c3)N2C1=O` (stereo not drawn), 99.7% (active).

For the molecule `CCOC(=O)Cc1csc(NC(=O)CSc2ccc(Br)cc2)n1`, the inhibition was -32.4% (inactive).

For `C=C1c2cc(CC)ccc2NC(=O)N1c1ccc(C)cc1`, the inhibition was 96.2% (active). Turning to `CCN(C(=O)CSc1nc2ccccc2n1CC)C1CCS(=O)(=O)C1` (stereo not drawn), the inhibition is 9.23% (inactive).

In the case of `COc1ccc(NC(=O)c2cc(-c3ccc(C)cc3)on2)cc1`, the inhibition was -7.55% (inactive). The value for `CCNc1nc(N)nc(-c2cc(Cl)ccc2OC)n1` was 4.24% (inactive). The value for `c1ccc(-c2nnc(SCc3nc4ccccc4[nH]3)o2)cc1` was -5.4% (inactive).

Take `CC(Sc1ccccc1F)C(=O)Nc1cccc(S(=O)(=O)N2CCOCC2)c1` (stereo not drawn): the inhibition was -3.71% (inactive). With `Cc1cccc(-c2nc(CS(=O)CC(=O)NC(C)CCc3ccccc3)c(C)o2)c1` (stereo not drawn) the figure was 92% (active); with `NS(=O)(=O)c1ccc(CCNC(=O)COC(=O)COc2cccc(C(F)(F)F)c2)cc1`, -3.46% (inactive); with `COc1ccc(C(=O)N2CCN(c3ncccn3)CC2)cc1S(=O)(=O)N1CCOCC1`, -2.44% (inactive).

Take `CCOc1ccccc1NC(=O)CCc1nnc2ccc(NCc3ccco3)nn12`: the inhibition is 1.12% (inactive). The value for `CC1CCN(c2c(NCc3ccc(C(=O)NCc4ccccc4)cc3)c(=O)c2=O)CC1` was 6.63% (inactive); that for `CCCCn1c(N)c(N(CCOC)C(=O)c2cccc(S(=O)(=O)N(C)c3ccccc3)c2)c(=O)[nH]c1=O` was -2.15% (inactive); that for `O=C(/C=C/c1ccccc1[N+](=O)[O-])NCC1CCCO1` (stereo not drawn) was -4.47% (inactive). With `CC(=O)c1c(OCC(=O)N(C)C2CCCCC2)ccc2c(C)cc(=O)oc12` the figure was -4.49% (inactive); with `O=C(CN1C2=NCCN2c2ccccc21)c1cccs1`, 17.3% (inactive). With `CC(=O)N1CCCc2cc(S(=O)(=O)CCC(=O)N3CCN(c4ccccc4)CC3)ccc21` the figure was 61.3% (inactive); with `Cc1cc(C(=O)CSc2nc(N)cc(=O)[nH]2)c(C)n1CCc1ccc(Cl)cc1`, 3.32% (inactive).

For the molecule `CCN(CC(=O)Nc1ccc(OC)cc1)C(=O)CSCc1ccc(C)cc1`, the inhibition was -1.67% (inactive). With `CC1CN(C(=O)COC(=O)c2cccc(NS(=O)(=O)c3ccccc3)c2)CC(C)O1` (stereo not drawn), the inhibition is 2.21% (inactive). With `NS(=O)(=O)c1ccc(NC2=CC(c3ccc(F)cc3)N(c3ccc(S(N)(=O)=O)cc3)C2=O)cc1` (stereo not drawn) the figure was 97.6% (active). With `CS(=O)(=O)Nc1ccccc1C(=O)OCC(=O)NC1CC1` the figure was -5.36% (inactive); with `CC1=C(C(=O)NC2CC(C)(C)Cc3c2cnn3-c2ccc(C)cc2)OCCO1` (stereo not drawn), -16.8% (inactive). For `COc1ccc(/C=C(\C#N)C(=O)ONC2=NCCCCC2)cc1`, the inhibition is 12.1% (inactive). The value for `CCC(CO)Oc1cc(NC(=O)c2cccc3ccccc23)c2ncn(C(C)C)c2c1` (stereo not drawn) was -21.2% (inactive); that for `Cc1cc(OC(C)C(=O)Nc2ccc(S(=O)(=O)Nc3onc(C)c3C)cc2)cc(C)c1Cl` (stereo not drawn) was 97.6% (active). The value for `O=C(CSc1nc2ccccc2c(=O)n1Cc1ccc(F)cc1)NCC1CCCO1` (stereo not drawn) was -7.08% (inactive); that for `CSCC[C@H](NC(=O)N1CCn2c1nc1ccccc12)C(=O)NC1CCCCC1` was 98.2% (active). For the molecule `Cc1cc(C)c(C#N)c(SCC(=O)Nc2ccccc2)n1`, the inhibition was -3.28% (inactive).

On to `COc1ccc(C(=O)N(Cc2ccccc2)c2ccc(C)cc2)cc1S(=O)(=O)N1CCOCC1`, for which the inhibition is 18.8% (inactive).

Consider `O=C(N[C@@H](Cc1ccccc1)C(=O)OCc1ccccc1)c1nc[nH]c1C(=O)NC1CCNCC1`, for which the inhibition is 63.1% (inactive). The value for `COc1ccc(-c2cn[nH]c2-c2ccc(OC)cc2)cc1` was 0.7% (inactive). With `CN(C)CCn1c2c(c(SCC(=O)Nc3ccccc3C(F)(F)F)nc1=O)CCCC2` the figure was 0.246% (inactive); with `CCCc1nc2ccccc2c(=O)n1/N=C/c1ccc(O)c(O)c1`, 98.6% (active).

As for `O=C(Nc1cc(S(=O)(=O)N2CCCCC2)ccc1Cl)C1COc2ccccc2O1` (stereo not drawn), the inhibition is 0.363% (inactive). With `COc1ccc(-c2nc(SCC(=O)N3CCCC3)n[nH]2)cc1` the figure was -0.237% (inactive). The value for `COC(=O)c1ccc(/C=C/c2c(-c3ccc(OC)cc3)sc3ccccc23)cc1` was 2.88% (inactive); that for `COc1ccc(C(=O)CSc2nnc(COc3ccccc3)n2Cc2ccco2)cc1` was 13.2% (inactive). The value for `Cc1cccc(N2CCN(C(c3ccccc3)c3nnnn3CC3CCCO3)CC2)c1C` (stereo not drawn) was -2.29% (inactive); that for `COc1ccc(Cl)cc1NC(=O)CN(C)C(=O)c1cc(-c2cccs2)nn1-c1ccccc1` was 21.6% (inactive).

Take `O=C(CSc1ccc(-c2ccco2)nn1)NCc1ccc2c(c1)OCO2`: the inhibition is 3.65% (inactive). For the molecule `C[C@]12CC[C@H](O)CC1=CCC1C2CC[C@@]2(C)C1CC[C@@H]2NC(=O)CCC(=O)O` (stereo partly drawn), the inhibition was -3.02% (inactive). With `COc1ccc(NC(=O)CN2C(=O)CSC2=O)cc1` the figure was 21.6% (inactive). With `O=C(/C=C/c1cccc([N+](=O)[O-])c1)NCCSCc1ccco1` the figure was 98.5% (active); with `O=C(COC(=O)c1cccs1)Nc1ccccc1Cl`, 2.46% (inactive). The value for `COc1cc2c(cc1OC)C(C(=O)Nc1cc(C)c(OC)c(C)c1)CC(=O)N2` (stereo not drawn) was -6.22% (inactive); that for `Cc1ccccc1-n1c(SCC(=O)Nc2cccc3ccccc23)nc(O)cc1=O` was 59.8% (inactive). In the case of `O=C(c1ccncc1)N1CCN(S(=O)(=O)c2cc(C(F)(F)F)cc(C(F)(F)F)c2)CC1`, the inhibition is -17.2% (inactive). `CN(C)c1ccc(/C=N/Nc2cc(N3CCOCC3)nc(N3CCOCC3)n2)cc1`: the inhibition is 98.8% (active). The value for `CC(C)(C)OC(=O)N[C@H](C(=O)OC(C)(C)C)c1ccc(Br)cc1` was -0.888% (inactive). Turning to `Cc1ccc(CC(=O)N(C)CC(=O)N(CC(C)C)c2c(N)n(CC(C)C)c(=O)[nH]c2=O)cc1C`, the inhibition was -5.01% (inactive). The value for `COc1ccc(CNC2CCCCC2)cc1` was -5.38% (inactive); that for `N#Cc1nc(-c2cccc3ccccc23)oc1N` was 0.469% (inactive); that for `CCOc1ccccc1NC(=O)CCc1ccc(C)o1` was 99.7% (active).

The values are drawn from PubChem BioAssay AID485317 (Broad Institute, 2010).
